A selection: hits, their analogues and other compounds. The true share with any hit is near 1%.
LANA-H2B inh – blocks KSHV LANA binding to histone H2A/H2B; inhibition, % (concentration not given with the values); cell-free LANA-H2A/H2B peptide, fluorescence polarization; Q9QR71; 0.6% of 320,000 active; in the data active = inhibition mostly above about 10%, no sharp cut-off; inactive = mostly below about 6.7%
Keap1-Nrf2 PPI – Keap1-Nrf2 (human) interaction inhibition | Keap1 Kelch-Nrf2 peptide fluorescence polarization, 1536-well | inhibition, % at 9.4 µM | Q14145 | AID 504523 | 0.15% of 340,000 active; in the data active = inhibition above about 12%;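 also: human Keap1 Kelch domain with fluorescein labeled Nrf2 9mer peptide probe; 0% = neutral control wells and 100% = peptide positive control; higher means more block of Keap1 binding to Nrf2 peptide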
cardiac RTF act – increases calcium sensitivity of human cardiac regulated thin filaments | P19429+P45379 | IANBD-labeled TnC RTF fluorescence at EC20 calcium; 0% EC20 calcium, 100% full calcium | activation, % at 7.2 µM | 0.24% of 340,000 active | AID 493008;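 active = activation above the mean over all tested compounds plus 3 SD, cut at about 30% in these data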;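 also: rise in fluorescence read as greater calcium sensitivity of cardiac thin filaments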
Cardiac RTF inh – cardiac RTF calcium desensitization; 0.12% of 340,000 active; inhibition, % at 7.15 µM; P19429+P45379; IANBD-labeled cardiac RTF, Ca2+ fluorescence;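 active = inhibition above the mean inhibition of all tested compounds plus 3 SD, cut at about 17% in these data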;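 also: assay run at fixed EC70 calcium of 1.6 mM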
C-LANA FP – inhibitors of KSHV LANA C-terminal domain DNA binding; 0.078% of 340,000 active; MBP-C-LANA/FAM-LBS DNA binding, fluorescence polarization; inhibition, % at 9 µM; AID 504423;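 active = highest replicate inhibition at or above 60% at 9 µM, even if other replicates fall short; inactive = all replicates below 60% inhibition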;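 also: 0% = neutral control wells and 100% = 4 µM acridine orange control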
The depositor's hits bear a star; u = inconclusive; x = no result shown; + = active, no number.

SMILES	LANA-H2B inh	Keap1-Nrf2 PPI	cardiac RTF act	Cardiac RTF inh	C-LANA FP
O=C(COc1ccc(Cl)cc1)NNC(=O)c1ccncc1	39*	-3	11	-4	1
CCCCCOc1ccc(C2NC(=O)NC2=O)cc1 (stereo not given)	6	0	2	-4	2
N#Cc1c(F)cccc1NCCCn1ccnc1	1	0	-1	-2	0
Cc1cccc(NC(=O)Cn2c(=O)n(CCC(=O)NC3CCCC3)c(=O)c3ccccc32)c1	0	1	5	6	0
c1ccc(-c2noc(C34CC5CC(CC(C5)C3)C4)n2)cc1	2	0	7	-19	3
Cc1cccc(C)c1NC(=O)COC(=O)c1c2c(nc3ccccc13)/C(=C\c1ccc3c(c1)OCO3)CCC2	63*	u	6	-2	2
CCCN=C1N(CC)C[C@@H]2[C@@H]3C(=O)N(C)C(=O)[C@@H]3[C@](C)(C(=O)OC)N12	x	-4	-7	-5	0
Fc1ccc(Oc2nc(-c3ccccc3)nnc2C(F)(F)F)cc1	10*	3	3	-14	-1
COCCCn1c(SCC(=O)Nc2ccc(NC(=O)c3ccco3)c(OC)c2)nc2ccccc2c1=O	28*	-5	-2	10	0
CCC(O)C1CCN(C(=O)c2cc(COc3ccc(F)cc3F)on2)CC1 (stereo not given)	x	3	-5	2	1
Cc1ccc(OCC(=O)N(C)CC(=O)Nc2ccc(Cl)c(C(F)(F)F)c2)c([N+](=O)[O-])n1	105*	-1	3	-8	0
COc1ccc(NC(=O)CN2C(=O)NC3(CCCCC3C)C2=O)cc1S(=O)(=O)N1CCOCC1 (stereo not given)	1	0	-1	-6	4
Cc1cc(C)n(-c2ncnc3ccccc23)n1	-9	3	4	-11	0
O=C(C1=C(O)C(=O)N(CCCN2CCOCC2)C1c1ccccn1)c1cc2ccccc2o1 (stereo not given)	28*	-4	0	-2	-2
O=C(NC1(Cc2ccccc2)CCN(CCc2cccs2)C1=O)c1ccccc1 (stereo not given)	4	3	-5	-46	3
CN1CCN(c2ccc(NC(=O)c3ccc(-c4ccc(Cl)cc4)o3)cc2)CC1	66*	-2	6	-5	-1
NC(=NCCc1c[nH]c2ccccc12)NC(=O)c1ccc(Cl)cc1	1	3	5	-3	81*
CCn1c(=N)c(C(=O)NC)cc2c(=O)n3cccc(C)c3nc21	17*	-2	10	-4	0
CCOc1ccc(Br)cc1C(=S)N1CCCC1	0	-3	0	-8	-2
CN(C)c1ccc(O)c2c1CC1CC3[C@@H](N(C)C)C(=O)C(C(N)=O)=C(O)[C@]3(O)C(=O)C1=C2O (stereo not given in full)	0	5	-1	8	77*
CCCCCCCCCCCCCCCC[n+]1ccc(/C=N/O)cc1	13*	-4	-6	4	-3
Oc1ccc(/C=N/NC(=S)Nc2cccnc2)c(O)c1O	x	-4	3	-4	12
CN(C)CCNS(=O)(=O)c1ccc(N2CCN(c3ccc(F)cc3)CC2)c([N+](=O)[O-])c1	-3	5	7	-4	4
CCCCN1C(=O)/C(=C/C=C2\SCCN2C)SC1=S	x	-186	115*	-205	-14
COc1ccc(OC)c(NC(=O)COC(=O)[C@H](Cc2ccccc2)NC(=O)c2ccco2)c1	-5	-6	-3	-10	-1
SMILES	LANA-H2B inh	Keap1-Nrf2 PPI	cardiac RTF act	Cardiac RTF inh	C-LANA FP
COc1ccc(NC(=O)CSc2ccc3c4c(cccc24)C(=O)c2ccccc2-3)cc1	5	-1	27	-18	1
COc1cccc(C(=O)NC2CC3CCCC(C2)N3CC(=O)Nc2ccccc2)c1 (stereo not given)	-4	1	-4	-16	3
C/C(=N/NC(=O)CNC(=O)/C=C/c1ccccc1)c1ccco1	1	-1	-1	0	3
CCC(=O)c1ccc(OCc2ccc(C(=O)OC)cc2)cc1	14*	-6	4	-3	1
CCOc1ccc(NC(=O)/C(C#N)=C\c2ccc(N3CCCC3)c(C)c2)cc1	x	-4	72*	-52	2
CC1CCC2(CC1)NC(=S)N(c1ccccc1)N2 (stereo not given)	17*	-5	1	-13	1
CCOc1cc(N(CC)CC)ccc1/C=C(/C#N)c1nc2ccccc2[nH]1	-2	-3	106*	-173	-1
Cn1ccsc1=NC(=O)c1ccccc1OC(F)F	-3	-1	5	-13	-2
CC(C)n1cc(CN2CCC(Oc3ccc(C(=O)N4CCCC4)cc3)CC2)cn1	49*	0	0	1	3
Cc1ccc(OCC(=O)N(C)CC(=O)Nc2ccc(F)cc2)c([N+](=O)[O-])n1	-2	-7	0	4	0
CCOC(=O)c1c(C)oc2cc(Cl)c(O)c(CN(C)C)c12	2	-3	-1	-7	-1
Cc1ccccc1-n1c(SCC(=O)NC2CCS(=O)(=O)C2)nc2ccccc2c1=O (stereo not given)	x	6	1	0	1
COc1cc(/C=C2\CCC(C)C3=C(c4cc(OC)c(OC)c(OC)c4)C(C#N)=C(N)OC32)cc(OC)c1OC (stereo not given)	x	-11	40*	-57	1
O=C(c1ccc(=O)oc1)N1CCCc2ccccc21	-5	-1	-7	12	79*
O=C1C(Cl)=C(NCc2ccco2)C(=O)c2ccccc21	x	-1	-3	-3	4
COc1cc(N2CCCC2)c(OC)cc1/C=C(/C#N)c1ccc(F)cc1	-69*	-3	14	-68	1
Cc1cccc(C(C(=O)NC2CCCCC2)N(C(=O)c2csnn2)C2CC2)c1 (stereo not given)	-3	0	2	-9	-1
Cc1ccc(S(=O)(=O)N(C)c2ccc(C(=O)NCC(c3ccco3)N(C)C)cc2)cc1 (stereo not given)	35*	-9	1	-5	0
Cc1c(CC(=O)NCCCC(=O)O)c(=O)oc2cc3c(cc12)CCC(C)(C)O3	-6	-5	2	-3	1
COc1ccc(C(=O)COC(=O)C(CCSC)NS(=O)(=O)c2ccc(Cl)cc2)cc1 (stereo not given)	176*	4	-4	-2	0
Cc1ccc(C(=O)OCC(=O)Nc2cc(C(C)(C)C)no2)c(C)c1	12*	-2	2	-7	0
CCOC(=O)N1CCC(N2CC34C=CC(O3)C(C(=O)O)C4C2=O)CC1 (stereo not given)	4	2	0	-4	1
CC[C@]12c3[nH]c4ccccc4c3CCN1C(=O)C(CC(=O)NC(C)(C)C)C[C@@H]2C(=O)N1CCN(C(=O)C2CC2)CC1 (stereo not given in full)	183*	0	0	4	-2
CCN(CC)CCCOc1nc(C)nc2c1oc1ccccc12	x	-1	-2	36*	-2
CC(C)n1cc(/C=C(\C#N)S(=O)(=O)c2ccccc2)c2ccccc21	-2	-5	1	8	1
CCOc1ccc(CCN2C(=S)N([C@@H](CC(C)C)CN3CCCC3CN3C(=S)NC[C@@H]3CC(C)C)C[C@@H]2Cc2ccccc2)cc1 (stereo not given in full)	x	-4	-5	7	-2
